In PubChem BioAssay (NCI) one finds growth data, which are given here for four molecules.

The panel holds about 83,000 compounds, 20% with a hit somewhere; the sample as a whole holds those more often.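 Interpretation: 100, growth as untreated; towards 0, rising growth inhibition; 0, no net growth; 0 to -100, cell death. Compounds scoring below 10 were considered active.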 Activity calls are given as the source filed them.

For this assay, the system named is HL-60(TB) leukemia. Put plainly: NCI-60 one-dose screen, 48 h (100 = growth as untreated, 0 = no growth, -100 = all killed). The note with it: 10 µM unless noted.
Regarding `N/C(=N\N=C\c1cc2ccccc2[nH]1)N/N=C/c1cc2ccccc2[nH]1`, the growth was 101% (inactive). `N#C/C(=C\c1ccccc1Cl)c1cc2ccccc2[nH]1`: the growth was 98.8% (inactive). In the case of `COc1ccc(C(=S)N2CCN(c3ccccc3Cl)CC2)cc1OC`, the growth was 118% (inactive). The figure for `Cc1ccccc1CNc1c2ccccc2nc2ccccc12` is 15.3% (inactive).
